Here are results for 98 compounds from PubChem BioAssay AID1851 (National Center for Advancing Translational Sciences (NCATS), 2009).

Where “and” joins values, the source holds several entries; their conditions need not be identical. Equal values may be shown once. The campaign covered roughly 16,000 compounds. About 2,600 (16%) were called active. About 20% were inconclusive and are not listed. Not all results are given here. Unmarked numbers belong to inactive results. The call rests on the fitted dose curve; in most records, active means well fitted curve in the direction sought with a large enough effect; inconclusive means small, poorly fitted or top-dose-only effect, or effect the other way; inactive means no such curve, though single readings can be large or run the other way.
On the % scale 0 is the no-effect control and ±100 the full control effect.

Cytochrome P450 2D6 (Homo sapiens), sequence (P10635 whole entry, looked up): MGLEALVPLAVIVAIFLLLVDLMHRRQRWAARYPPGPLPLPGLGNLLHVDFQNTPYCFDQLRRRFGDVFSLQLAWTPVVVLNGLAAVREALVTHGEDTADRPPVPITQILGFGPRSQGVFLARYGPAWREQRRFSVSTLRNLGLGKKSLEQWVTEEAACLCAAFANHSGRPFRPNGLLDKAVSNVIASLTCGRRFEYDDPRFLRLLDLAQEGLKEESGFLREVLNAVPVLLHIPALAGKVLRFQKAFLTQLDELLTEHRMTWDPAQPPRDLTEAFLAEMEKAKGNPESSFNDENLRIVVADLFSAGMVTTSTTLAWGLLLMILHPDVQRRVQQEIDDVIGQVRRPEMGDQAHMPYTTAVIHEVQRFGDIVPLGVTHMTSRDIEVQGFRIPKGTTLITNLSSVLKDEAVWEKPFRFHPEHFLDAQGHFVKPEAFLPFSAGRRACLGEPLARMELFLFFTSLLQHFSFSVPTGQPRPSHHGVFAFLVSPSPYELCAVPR

This experiment has as its target Cytochrome P450 2D6 (Homo sapiens) (UniProt P10635). Put plainly: Cytochrome panel assay with activity outcomes. Particulars: recombinant CYP, pro-luciferin dealkylation, luminescence, p450-cyp2d6; series mostly up to 57.1 µM.
Take `COc1ccc(NC(=O)COc2ccc(CNCCCN3CCOCC3)cc2OC)cc1`: the AC50 result was “inactive”.
As to `COc1ccc(/C(C#N)=C/c2c(-c3ccc(Cl)cc3)nc3c(C)cccn23)cc1`, the AC50 entry is “inactive”.
For the compound `COC(=O)c1ccccc1NC(=O)c1c(Br)cnn1C`, the AC50 entry is “inactive”.
For the compound `CN(C)CCCN=c1c2ccccc2n(C)c2[nH]c(=O)n(C)c(=O)c12`, the activity, negative = inhibition is 13.4% [at 11.4 µM].
As for `COCCNc1nc(-c2cccc(NS(C)(=O)=O)c2)nc2ccccc12`, the AC50 result is “inactive”.
With `CCOC(=O)c1nc(N)sc1C(=O)OCC`, the AC50 result is “inactive”.
For the compound `S=c1c2[nH]cnc2ncn1CCSc1ncnc2nc[nH]c12`, the activity, negative = inhibition is 8.54% [at 11.4 µM].
As to `Cc1ccccc1-c1cncnc1NC1CCNCC1`, the AC50 was 10 µM (active).
Same read-out and setting: as for `CCOC(=O)c1cnc(-c2ccccc2)nc1Oc1ccccc1`, the entry is “inactive”.
Still for that read-out and setting: as for `CN1CCc2cccc3c2[C@H]1Cc1ccc(O)c(O)c1-3`, the figure is 12.6 µM (active).
Take `CC(=O)Nc1ccc2c(c1)OCCO2`: the AC50 entry is “inactive”.
For the compound `CCC(CC)C(=O)Nc1ccc(C)c(O)c1`, the AC50 is 17.8 µM (active).
As for `Cc1cnc(CNc2cc(-c3cccnc3)ncn2)cn1`, the AC50 entry was “inactive”.
Turning to `O=c1c(-c2cccc(F)c2)nc2cncnc2n1Cc1ccccc1Cl`, the AC50 result is “inactive”.
On the same count and under the same terms, as for `COc1cccc(C(C#N)N2N=C(C)CC2(C)C)c1O` (stereo not drawn), the entry is “inactive”; as for `CC(=O)NC1(c2ccc(F)cc2)CCN(C(=O)Nc2ccc(F)cc2F)CC1`, “inactive”; as for `CC(CP(=O)(O)O)NC(=O)Cc1ccccc1` (stereo not drawn), “inactive”.
With `COCCCN=CC1=C(O)CC(C)(C)CC1=O`, the AC50 entry is “inactive”.
For `O=C(O)c1ccccc1N/N=C\c1ccnc2ccccc12`, the AC50 entry was “inactive”.
Take `CCCC1c2c(ccc3ccccc23)Oc2ccc3ccccc3c21`: the activity, negative = inhibition was 4.73% [at 11.4 µM].
As for `Cc1cc(C)c(O)c(Cc2cccc(Cc3cc(C)cc(C)c3O)c2O)c1`, the activity, negative = inhibition was 12.6% [at 11.4 µM].
Consider `O=c1c2c(-c3ccc(Cl)cc3)csc2nc2n1CCC2`, for which the AC50 result is “inactive”.
With `Cc1cc(C(=O)C(=O)NC(C)C)c(C)n1-c1ccc([N+](=O)[O-])cc1`, the AC50 result was “inactive”.
Regarding `O=C(Oc1ccccc1)N1CCC2(CC1)CN(c1ccccc1)C2`, the AC50 result was “inactive”.
Turning to `Cn1c(OCc2ccc3c(c2)OCO3)nc2c1c(=O)n(Cc1ccc(Cl)c(Cl)c1)c(=O)n2C`, the AC50 is 5.01 µM (active).
With `N#C/C(=C\c1cccs1)C(=O)NCC1CCCO1` (stereo not drawn), the AC50 entry is “inactive”.
Still for that read-out and setting: as for `CC[C@@H]1OC(=O)[C@H](C)[C@H](O[C@@H]2C[C@](C)(OC)[C@H](O)[C@H](C)O2)[C@H](C)[C@H](O[C@@H]2O[C@@H](C)C[C@@H](N(C)C)[C@@H]2O)[C@](C)(O)C[C@H](C)C(=O)[C@H](C)[C@H](O)[C@]1(C)O`, the entry is “inactive”; as for `CCOC(=O)c1sc(NC(=O)CCCCCN2C(=O)c3cccc4cccc(c34)C2=O)nc1C`, “inactive”; as for `CCOc1cc2c(C)cc(=O)oc2cc1Cl`, “inactive”.
Regarding `Clc1ccccc1-c1nc(NCc2cccs2)c2ccccc2n1`, the half-maximal activity concentration (AC50) was 12.6 µM (active).
For the compound `CN(C)CCOC(=O)c1ccc(N)cc1`, the activity, negative = inhibition is 11.9% [at 11.4 µM].
Turning to `COC(=O)[C@@]1(Cc2ccc(F)cc2)[C@H]2c3cc(C(=O)N4CCCC4)n(Cc4ccccc4)c3C[C@H]2CN1C(=O)c1ccccc1`, the AC50 result was “inactive”.
For `CCOC(=O)c1c(C)nc2c(c1-c1ccc(OC)cc1)C(=O)CC(C)(C)C2`, the AC50 result is “inactive”.
The same measure, in the same setting: as for `Cc1cc(NC(=O)NC(=O)c2ccc(F)cc2F)n[nH]1`, the entry is “inactive”.
As to `NS(=O)(=O)c1cc2c(cc1Cl)N[C@@H](CC1CCCC1)NS2(=O)=O`, the AC50 entry is “inactive”.
Still for that read-out and setting: as for `CN1CCC(=C2c3ccccc3CC(=O)c3sccc32)CC1`, the figure is 7.94 µM (active) and 3.16 µM (active) and 5.01 µM (active).
With `N#C/C(=C(/O)CN1CCCCC1)c1nc(-c2ccc(Cl)cc2)cs1`, the AC50 entry is “inactive”.
On the same count and under the same terms, as for `Cc1ccc(-n2c(-c3cc(C)n(C)n3)n[nH]c2=S)cc1`, the entry is “inactive”.
With `NC(N)=N/N=C\c1ccc(O)c(C(=O)O)c1`, the activity, negative = inhibition was 13.4% [at 11.4 µM].
In the case of `O=C(c1ccco1)N1CCC2(CC1)CN(Cc1cc(C(F)(F)F)cc(C(F)(F)F)c1)C2`, the half-maximal activity concentration (AC50) was 6.31 µM (active).
`COc1ccccc1CNc1cc(-c2cccnc2)ncn1`: the AC50 was 5.01 µM (active).
With `Cc1ccc(-c2nc3ccccc3o2)cc1NC(=O)Cc1cccs1`, the AC50 result was “inactive”.
For the compound `N#Cc1cccc(-c2nccc(NCc3ccccc3)n2)c1`, the AC50 is 7.94 µM (active).
As to `COC(=O)[C@@]1(Cc2ccccc2)[C@H]2c3cc(C(=O)N4CCCC4)n(CC4CC4)c3C[C@H]2CN1C(=O)c1ccccc1`, the AC50 result is “inactive”.
On the same count and under the same terms, as for `O=C(O)c1ccccc1C(=O)NNc1ccc(F)cc1`, the entry is “inactive”.
As for `CC(C)CN1CCC2(CC1)CCN(C(=O)c1cnccn1)CC2`, the AC50 is 10 µM (active).
`COc1ccc(OC[C@@H](CO)OC)cc1`: the activity, negative = inhibition is -7.62% [at 11.4 µM].
Turning to `CC(C)NC(=O)/C(=N\O)c1ccccc1`, the AC50 result was “inactive”.
As to `COc1ccccc1C(=O)Nc1cc2c(ccc3ccccc32)oc1=O`, the AC50 result is “inactive”.
For `CCCCN1C(=O)C(NC(=O)C2CC2)(C(F)(F)F)C2=C1CC(C)(C)CC2=O` (stereo not drawn), the AC50 result was “inactive”.
In the case of `COc1ncc2ncc(=O)n(Cc3ccc(F)cc3)c2n1`, the AC50 entry is “inactive”.
As for `COc1ncc2ncc(=O)n(Cc3cccs3)c2n1`, the AC50 entry is “inactive”.
With `Cc1cc(=O)[nH]c2c1c(C)nn2C1CCOC(C)(C)C1` (stereo not drawn), the AC50 entry is “inactive”.
For `O=C(Nc1cccc(OC(=O)c2ccco2)c1)c1ccco1`, the AC50 entry is “inactive”.
For the compound `O=C(c1cnccn1)N1CCC[C@@]2(CCN(C(c3ccccc3)c3ccccc3)C2)C1`, the AC50 is 10 µM (active).
Take `Cc1sc2ncn(CC(=O)NCCCC(=O)N3CCN(c4ncccn4)CC3)c(=O)c2c1C`: the AC50 entry is “inactive”.
Consider `CCc1cc2c(nc1CC)CCN(CC/C(C)=N/OC[C@@H](C)[C@H](OCc1ccccc1)C(C)C)C2`, for which the activity, negative = inhibition was -10.6% [at 11.4 µM].
As to `Cc1ccc(C2(C)NC(=O)N(CC(=O)Nc3cc(C)on3)C2=O)cc1` (stereo not drawn), the AC50 result is “inactive”.
`CC(=O)N1CCC2(CCCN(Cc3ccccc3)C2)CC1`: the concentration at half-maximal activity (AC50) was 2.51 µM (active).
For the compound `COCCn1c(=S)[nH]c2cc(C(=O)NC(C)C)ccc2c1=O`, the AC50 result is “inactive”.
For `CN(C)C(=O)c1ccc(-c2ccc3ncnc(N(C)C)c3c2)cc1`, the AC50 result was “inactive”.
The same measure, in the same setting: as for `COCC(=O)N1CCC[C@@]2(CCN(Cc3ccccc3)C2)C1`, the figure is 6.31 µM (active).
Consider `CCCCCCCCCCCCCCC[C@@H](O)[C@@H](N)CO`, for which the concentration at half-maximal activity (AC50) was 7.94 µM (active).
Consider `Cc1cc(C=C(C#N)C#N)c(C)n1-c1ccccc1`, for which the AC50 entry is “inactive”.
Turning to `COc1ccc(OC)c2[nH]c(=O)c(CCNS(=O)(=O)c3ccccc3)cc12`, the AC50 entry was “inactive”.
As for `NS(=O)(=O)c1ccc(NCc2cnc3ccccc3n2)cc1`, the activity, negative = inhibition is 16.5% [at 11.4 µM].
For the compound `Cn1c(=O)c(-c2ccc(Cl)cc2)nc2cnc(Nc3ccccc3)nc21`, the AC50 result is “inactive”.
Regarding `COc1cccc(Nc2ncc3nc(-c4ccccc4)c(=O)n(C)c3n2)c1`, the AC50 entry was “inactive”.
As to `CC(C)c1ccc2c(c1)C(c1ccc(N3CCOCC3)cc1)=NNC(c1cccs1)=N2`, the AC50 is 7.08 µM (active).
Still for that read-out and setting: as for `O=C(CCc1ccccc1)NNC(=S)NC(=O)c1ccccc1`, the entry is “inactive”.
`O=C(O)CCSCc1ccccc1`: the activity, negative = inhibition is -5.23% [at 11.4 µM].
As for `CN(C)c1ccc(-c2ccc3ncnc(N(C)C)c3c2)cc1`, the AC50 result was “inactive”.
Turning to `O=C(c1ccc2c(=O)n(CC3CCCO3)c(=S)[nH]c2c1)N1CCN(c2ccccc2)CC1` (stereo not drawn), the AC50 entry is “inactive”.
With `Cn1nc(C(F)(F)F)c(/C=N/OC(=O)c2ccc(Cl)cc2)c1Cl`, the AC50 was 15.8 µM (active).
For the compound `CCN(Cc1ccncc1)C(=O)[C@@H](CO)c1ccccc1`, the AC50 result was “inactive”.
The same measure, in the same setting: as for `CC(=O)c1cc(C)ccc1OC(=O)CCN1C(=O)C2C3c4ccccc4C(c4ccccc43)C2C1=O` (stereo not drawn), the entry is “inactive”.
Consider `Nc1nonc1-c1noc(CCCN2C(=O)c3ccccc3C2=O)n1`, for which the AC50 result is “inactive”.
Take `CCOc1ccc(NC(=S)N(Cc2ccc(Cl)cc2)Cc2ccco2)cc1`: the AC50 is 7.94 µM (active).
Consider `COC(=O)[C@H](CCSC)NC(=O)C/C=C\[C@@H](C)CO`, for which the activity, negative = inhibition is 4.64% [at 11.4 µM].
Take `C#CCSc1nnc(-c2cc3c(C(F)(F)F)nn(C)c3s2)n1C`: the AC50 result is “inactive”.
Turning to `CS(=O)(=O)N1CCC2(CCN(Cc3nccs3)CC2)CC1`, the AC50 entry was “inactive”.
In the case of `O=c1c(-c2cc(F)cc(F)c2)nc2cnc(N3CCOCC3)nc2n1C1CC1`, the AC50 result is “inactive”.
With `O=[N+]([O-])c1ccc2c(c1)S(=O)c1ccccc1-2` (stereo not drawn), the activity, negative = inhibition was -5.2% [at 11.4 µM].
Take `Cc1cc(NC(=O)COC(=O)c2ccc(NS(=O)(=O)c3ccc(C)c(C)c3)cc2)no1`: the AC50 result is “inactive”.
Turning to `O=C(Oc1ccccc1)N1CCC2(CC1)CCN(c1ccccc1)CC2`, the AC50 result is “inactive”.
Take `Fc1cc(Br)ccc1NC(=S)NCCc1ccccc1`: the concentration at half-maximal activity (AC50) is 20 µM (active).
Still for that read-out and setting: as for `Cc1ccc(C(=O)N2C3C=CC(C3)C2(C(F)(F)F)C(F)(F)F)cc1` (stereo not drawn), the entry is “inactive”; as for `Cc1[nH]nc(N2CCCCCC2)c1[N+](=O)[O-]`, 15.8 µM (active); as for `O=C(Nc1ccccc1)N1CCCC(c2nc(-c3ccc(F)cc3)no2)C1` (stereo not drawn), “inactive”.
As to `O=C(O)CC(c1cccc2ccccc12)n1cccc1` (stereo not drawn), the AC50 result was “inactive”.
As to `COc1ccc(-n2cnc3sc(-c4ccccc4)cc3c2=O)cc1`, the AC50 entry is “inactive”.
As for `Cn1c(N)c(N=Nc2ccc(S(N)(=O)=O)cc2)c(=O)n(C)c1=O`, the activity, negative = inhibition was 5.11% [at 11.4 µM].
For the compound `O=C(NCC1COc2ccccc2O1)C1CCN(S(=O)(=O)c2cccc3nsnc23)CC1` (stereo not drawn), the half-maximal activity concentration (AC50) is 3.55 µM (active).
Still for that read-out and setting: as for `CCc1cc2c(=O)c(-c3cnn(-c4ccccc4)c3)coc2c(CN2CCOCC2)c1O`, the entry is “inactive”; as for `O=C(OC1CCN(c2ncc(C(F)(F)F)cc2Cl)CC1)c1ccccc1`, “inactive”; as for `Cc1c(Cl)c([N+](=O)[O-])nn1CC(=O)Nc1c(C)n(C)n(-c2ccccc2)c1=O`, “inactive”.
As to `OCCCN=C1CCCCC1`, the activity, negative = inhibition was -10.2% [at 11.4 µM].
On to `Cc1cc(OCCn2cc(/C(N)=N/O)c3ccccc32)ccc1Cl`, for which the AC50 is 3.98 µM (active).
